# Measured values as given in PubChem BioAssay (EPA / NIEHS).
# Records with an inconclusive call do not appear. The source holds several records for some structures; these can differ, active in one and inactive in another. Calls of active or inactive are those of the source. The calls were made as follows: active = hit-call score of the fitted dose curve at least 0.9, where 1 is the maximum; inconclusive = response in the unintended direction; inactive = score below 0.9.
# Target: bovine Estrogen Receptor (ER), ESR1 (gene 407238) (UniProt P49884)
# Assay: NVS_NR_bER: NovaScreen (NVS) Nuclear Receptor Binding Assay for bovine Estrogen Receptor (ER) (AID 2283345);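 also: actives lower the bound radioligand count which means they displace the ER ligand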
# Method: NVS_NR_bER is a biochemical, single-readout assay that uses extracted gene-proteins from Bovine uterine membranes in a tissue-based cell-free assay. Measurements were taken 18 hours after chemical dosing in a 96-well plate.NVS_NR_bER is one of one assay component(s) measured or calculated from the NVS_NR_bER assay. It is designed to make measurements of radioligand binding, a form of binding reporter, as detected with scintillation counting signals by Lysate-based radiodetection technology.Data from the assay component NVS_NR_bER was analyzed into 1 assay endpoint. This assay endpoint, NVS_NR_bER, was analyzed in the positive analysis fitting direction relative to DMSO as the negative control and baseline of activity. Using a type of binding reporter, loss-of-signal activity can be used to understand changes in the binding as they relate to the gene ESR1. Furthermore, this assay endpoint can be referred to as a primary readout, because the performed assay has only produced 1 assay endpoint. To generalize the intended target to other relatable targets, this assay endpoint is annotated to the nuclear receptor intended target family, where the subfamily is steroidal.
# Binding assays used specific radioligands (tritiated, iodinated) with non-radioactive competitive displacement ligands in agonist or antagonist protocols (as indicated) and various reference compounds and inhibitors to titrate specific binding to receptors and transporters. Most enzyme assays (CYPs, kinases, phosphatases, proteases, HDACs) used recombinant protein and specific substrates (fluorescence mostly, some colorimetric and radioactive) and inhibitors, followed by a biochemical separation of substrate and product. All assays for the biochemical HTS were initially run in duplicate at a single concentration (10 uM for CYP450 assays and 25 uM for all others). […] Each assay was run with positive and negative controls, and concurrent controls on every plate. The follow-up (secondary) screen tested active chemical-pairs in concentration series, as well as a few additional assays not tested in the primary screen, some selected negative inactives, and several cases re-run in the concentration series for confirmatory purposes.
# Sequence of bovine Estrogen Receptor (ER), ESR1 (gene 407238) (P49884 whole entry, looked up): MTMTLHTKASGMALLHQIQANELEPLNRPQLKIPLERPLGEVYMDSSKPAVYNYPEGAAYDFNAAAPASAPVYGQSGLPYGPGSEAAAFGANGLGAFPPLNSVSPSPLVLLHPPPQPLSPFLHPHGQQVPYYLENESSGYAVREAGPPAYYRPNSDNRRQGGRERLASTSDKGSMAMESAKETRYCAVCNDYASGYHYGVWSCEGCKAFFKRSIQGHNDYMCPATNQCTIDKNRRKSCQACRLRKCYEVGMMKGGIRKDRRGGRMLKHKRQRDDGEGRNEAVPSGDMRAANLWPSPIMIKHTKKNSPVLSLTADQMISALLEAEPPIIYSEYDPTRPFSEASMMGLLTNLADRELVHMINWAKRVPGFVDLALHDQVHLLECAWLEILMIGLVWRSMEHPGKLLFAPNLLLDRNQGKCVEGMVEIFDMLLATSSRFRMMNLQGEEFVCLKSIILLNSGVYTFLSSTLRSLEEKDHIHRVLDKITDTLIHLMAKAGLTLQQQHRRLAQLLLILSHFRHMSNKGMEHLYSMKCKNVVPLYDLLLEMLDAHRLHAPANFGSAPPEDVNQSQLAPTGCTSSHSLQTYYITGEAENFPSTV
Compound,outcome,AC50
CCC(=O)O[C@H]1CC[C@H]2[C@@H]3CCC4=CC(=O)CC[C@]4(C)[C@H]3CC[C@]12C,inactive,
CCCCCCCCCc1ccc(O)cc1,inactive,
Cc1cc(O)ccc1Cl,inactive,
CCC(C)(c1ccc(O)cc1)c1ccc(O)cc1,inactive,341 nM (active) [middle of 4 runs]
C[C@]12CCC(=O)C=C1CC[C@@H]1[C@@H]2CC[C@]2(C)C(=O)CC[C@@H]12,,25 µM (active)
Clc1ccc(C(c2ccccc2Cl)C(Cl)(Cl)Cl)cc1 (stereo not drawn),inactive,
CC(C)(O)C(=O)Nc1ccc([N+](=O)[O-])c(C(F)(F)F)c1,inactive,
CO/C=C(/C(=O)OC)c1ccccc1COc1cccc(C(F)(F)F)n1,inactive,
ClC(Cl)=C(c1ccc(Cl)cc1)c1ccc(Cl)cc1,inactive,
CCCCCCCCCC[N+](C)(C)CCCCCCCCCC,inactive,
CC(C)(c1ccccc1)c1ccc(O)cc1,,11.5 µM (active) [middle of 4 runs]
O=NN(c1ccccc1)c1ccccc1,inactive,
CC(c1ccc(O)cc1)(c1ccc(O)cc1)c1ccc(O)cc1,,3.72 µM (active)
CCOCCOC(C)=O,inactive,
O=C(O)C(F)(F)C(F)(F)C(F)(F)C(F)(F)C(F)(F)C(F)(F)C(F)(F)C(F)(F)C(F)(F)F,inactive,
O=C(O)C(F)(F)C(F)(F)C(F)(F)C(F)(F)C(F)(F)C(F)(F)C(F)(F)C(F)(F)F,inactive,
NS(=O)(=O)C(F)(F)C(F)(F)C(F)(F)C(F)(F)C(F)(F)C(F)(F)C(F)(F)C(F)(F)F,inactive,
Oc1ccc(Cl)cc1Cl,inactive,
Oc1c(Cl)c(Cl)c(Cl)c(Cl)c1Cl,inactive,
CCCCCCCCOC(=O)c1ccccc1C(=O)OCCCCCCCC,inactive,
Cc1cc(-c2ccc(N)c(C)c2)ccc1N,,0.0481 µM (active)
C[C@]12CCC(=O)C=C1CC[C@@H]1[C@@H]2CC[C@@]2(C)[C@H]1CC[C@]2(C)O,inactive,
